The record followed here is the supplement of paper PMC12067926.

A number with no mark means an inactive call.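 The calls were made as follows: active = growth AUC significantly below the DMSO wells by Dunnett test; inactive = the rest.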

The test relates to Hymenobacter 1 (Hymenobacter glaciei). The test is described as follows: relative growth (AUC of 72 h growth curve relative to DMSO control, dAUC) (ratio); higher = more growth (less inhibition), active = hit call of the paper. The note with it: 20 µM. The procedure, abridged: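 For relative growth (dAUC), the spline-integrated area under the growth curve was divided by the mean of the DMSO controls. Results were averaged over three biological replicates. Each replicate used a 1:100 dilution, into 96-well plates holding each chemical at 20 µM (1% DMSO), of isolates from Icelandic stream sediments and Silwood Park soil or whole sediment communities that had been grown to carrying capacity in Luria–Bertani medium. Plates were shaken briefly before each hourly A600 reading over 72 h.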
For the compound `CNC(=O)CSP(=S)(OC)OC`, the relative growth was 0.971.

Regarding `N#CCNC(=O)c1cnccc1C(F)(F)F`, the relative growth is 0.973.

As for `COP(=O)(OC)OC=C(Cl)Cl`, the relative growth was 0.909.

In the case of `CCc1cc(C)cc(CC)c1-c1c(OC(=O)C(C)(C)C)n2n(c1=O)CCOCC2`, the relative growth is 0.947.

Consider `CCOc1ccc(C(C)(C)COCc2cccc(Oc3ccccc3)c2)cc1`, for which the relative growth was 0.929.

As for `COc1ncc(F)c2nc(S(=O)(=O)Nc3c(F)cccc3F)nn12`, the relative growth is 1.06.

Take `O=[N+]([O-])c1cc(C(F)(F)F)c(Cl)c([N+](=O)[O-])c1Nc1ncc(C(F)(F)F)cc1Cl`: the relative growth is 0.0968 (active).

As for `COP(=S)(OC)Oc1ccc(SC)c(C)c1`, the relative growth is 1.01.

Take `CCCCCCCCCCCCNC(=N)N`: the relative growth is 0.00418 (active).

For the compound `CC(C)NC(=O)N1CC(=O)N(c2cc(Cl)cc(Cl)c2)C1=O`, the relative growth is 0.959.

Regarding `CCCCOC(=O)[C@H](C)Oc1ccc(Oc2ccc(C#N)cc2F)cc1`, the relative growth is 1.03.

In the case of `CCc1cccc(C)c1N(C(=O)CCl)[C@@H](C)COC`, the relative growth was 1.04.

As for `CC(C1CC1)C(O)(Cn1cncn1)c1ccc(Cl)cc1` (configuration not stated), the relative growth was 1.03.

In the case of `CC(COc1ccc(Oc2ccccc2)cc1)Oc1ccccn1` (configuration not stated), the relative growth is 1.07.

As to `CCNc1nc(Cl)nc(NC(C)C)n1`, the relative growth was 1.06.

As to `N#C/N=C1\SCCN1Cc1ccc(Cl)nc1`, the relative growth was 1.21.

`CCCC1COC(Cn2cncn2)(c2ccc(Cl)cc2Cl)O1` (configuration not stated): the relative growth is 0.937.

For the compound `COc1cc(C)c(C(=O)c2c(OC)ccc(Br)c2C)c(OC)c1OC`, the relative growth is 1.16.

In the case of `C/C(=N\C#N)N(C)Cc1ccc(Cl)nc1`, the relative growth was 0.997.

Regarding `CCCCN(CCCC)SN(C)C(=O)Oc1cccc2c1OC(C)(C)C2`, the relative growth was 1.13.

Turning to `N#Cc1c(Cl)c(Cl)c(Cl)c(C#N)c1Cl`, the relative growth was 0.352 (active).

As to `Cc1nc(N(C)C)nc(OC(=O)N(C)C)c1C`, the relative growth was 0.864.

On to `CC(C)CC(C)c1sccc1NC(=O)c1cn(C)nc1C(F)(F)F` (configuration not stated), for which the relative growth was 0.945.

Regarding `Fc1ccc(Oc2ccnc3cc(Cl)cc(Cl)c23)cc1`, the relative growth is 1.13.

As to `CC1(C)C(C=C(Cl)Cl)C1C(=O)OCc1cccc(Oc2ccccc2)c1` (configuration not stated), the relative growth is 0.989.

Take `Oc1ccccc1-c1ccccc1`: the relative growth was 0.951.

For `CCC(C)c1ccccc1OC(=O)NC` (configuration not stated), the relative growth is 0.856.

For `CN/C(=N\[N+](=O)[O-])NCc1cnc(Cl)s1`, the relative growth was 0.958.

Consider `O=C(O)c1nc(Cl)ccc1Cl`, for which the relative growth is 0.835.

As for `CC1(C)[C@H](/C=C(\Cl)C(F)(F)F)[C@@H]1C(=O)OC(C#N)c1cccc(Oc2ccccc2)c1` (some centres not stated), the relative growth is 1.06.

For `O=C(NC(=O)c1c(F)cccc1F)Nc1ccc(OC(F)(F)C(F)OC(F)(F)F)c(Cl)c1` (configuration not stated), the relative growth was 0.944.

Consider `O=C1C=C(N(Cc2ccc(Cl)nc2)CC(F)F)CO1`, for which the relative growth was 1.1.

As to `O=C(O)COc1ccc(Cl)cc1Cl`, the relative growth is 1.07.

Consider `COc1ccc(C(=CC(=O)N2CCOCC2)c2ccc(Cl)cc2)cc1OC` (mixture of isomers), for which the relative growth was 1.05.

For the compound `CCN(CC)c1nc(C)cc(OP(=S)(OC)OC)n1`, the relative growth is 1.

Regarding `Oc1ccc(Cl)cc1Cc1cc(Cl)ccc1O`, the relative growth was 0.0173 (active).

Consider `N#CC(CCc1ccc(Cl)cc1)(Cn1cncn1)c1ccccc1` (configuration not stated), for which the relative growth was 0.861.
